This is a sample that favours compounds with a hit; in the whole collection about 2.8% have one here.
a7 integrin act = activators of alpha7 integrin expression for muscular dystrophy | alpha7betagal myoblasts, beta-gal FDG fluorescence, 48 h | Potency, µM (titrated, usually from 38.3 µM), hits mostly activators | actives 0.064% (n = 350,000) | AID 624291; also: nearly all actives have a fitted effect of over 60% in size
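alpha7betagal+/- myoblasts (passage 13, 250/well) treated 48 h at 37C with compounds at 1:260 dilution of DMSO stock. Lysed, then beta-galactosidase activity read as FDG fluorescence (ex 480/em 540) after 30 min, with pre-read for autofluorescence.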
PTHR1 agonist = agonists of human PTHR1 parathyroid hormone receptor; Q03431; HEK293 GP2 PTHR1 cells, GloSensor cAMP luminescence, 1 h; Potency, µM (highest dose often 115 µM), actives largely listed as activators; actives 0.075% (n = 410,000); also: nearly all actives have a fitted effect of over 55% in size
Target sequence (Q03431 whole entry, looked up): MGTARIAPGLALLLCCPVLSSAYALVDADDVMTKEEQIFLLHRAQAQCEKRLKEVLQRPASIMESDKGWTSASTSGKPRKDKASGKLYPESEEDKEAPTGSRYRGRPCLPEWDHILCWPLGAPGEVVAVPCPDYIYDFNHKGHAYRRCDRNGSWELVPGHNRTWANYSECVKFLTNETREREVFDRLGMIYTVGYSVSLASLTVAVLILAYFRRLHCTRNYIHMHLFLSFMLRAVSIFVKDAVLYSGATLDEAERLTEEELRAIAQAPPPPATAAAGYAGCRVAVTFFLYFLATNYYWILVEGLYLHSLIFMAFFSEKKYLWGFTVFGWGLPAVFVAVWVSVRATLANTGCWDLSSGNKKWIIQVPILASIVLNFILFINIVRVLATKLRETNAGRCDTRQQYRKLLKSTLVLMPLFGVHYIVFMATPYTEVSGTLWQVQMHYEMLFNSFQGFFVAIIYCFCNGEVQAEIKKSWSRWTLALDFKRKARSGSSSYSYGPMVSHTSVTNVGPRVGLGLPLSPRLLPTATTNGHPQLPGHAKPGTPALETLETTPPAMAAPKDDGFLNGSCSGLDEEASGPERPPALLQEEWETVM
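HEK-293-derived GP2 cells expressing PTHR1 and a GloSensor cAMP reporter, 3,000/well, plated overnight, given luciferin plus IBMX (each 0.5 mM as added) for 1 h at 37 °C, then compound for 1 h at 37 °C. Luminescence was read after 15 min at room temperature.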
MBNL1-CUG inh = inhibitors of human MBNL1 binding to CUG repeat RNA; Q9NR56; TR-FRET MBNL1-His/biotin-(CUG)12 binding, 665/545 ratio; Potency, µM (doses to about 57.5 µM), usual class: inhibitors; actives 0.036% (n = 280,000); AID 2675; active = well fitted inhibition curve with a large enough effect in the signal ratio, with a control signal flat, not every such curve was filed as active; inconclusive = small, poorly fitted or top-dose-only effect, or effect the other way, or a change in a side signal; inactive = no such curve, though single readings can be large or run the other way; the % refers to the signal ratio
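MBNL1-His + Biotin-(CUG)12, cpd titration 92 nM–58 uM; Tb anti-His Ab 0.055 ng/ul, SA-XL665 5 nM (final); 60 min RT; ratiometric 665/545 nm, Ex 340 nm; normalized to buffer and full-complex controls.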
D3 ag = activates the human D3 dopamine receptor. D3R DiscoveRx beta-arrestin cells, luminescence, 90 min. P35462. max activation, %. actives 0.58% (n = 410,000); in the data active = max activation above about 30%
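Cells at 1500/well, incubated overnight, then treated with pinned compounds (dopamine as control) for 90 min at 37 degrees C. DiscoveRx reagent added for 30 - 60 minutes at room temperature; luminescence read.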
DRD3 antagonist = D3 dopamine receptor (human) antagonism. D3R cells, DiscoveRx beta-arrestin luminescence, antagonist mode; stronger effect = lower value. max response, negative = inhibition, %. actives 2.5% (n = 360,000). P35462; in the data active = max response below about -50%; inconclusive = no clear call, values can overlap the other calls
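Cells plated overnight at 1500 cells/well, then exposed to library compounds with dopamine controls for 90 minutes at 37 degrees C. DiscoveRx reagent added for 30–60 minutes at room temperature; luminescence read, quantitative HTS format.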
CBFb RUNX1 block = CBF-beta/RUNX1 interaction disruption | AID 1477 | Q01196+Q13951 | Potency, µM (titrated, usually from 59.8 µM), actives largely listed as inhibitors | 230,000 tested, under 10 active | AlphaScreen CBFb-His/RUNX1-biotin binding, biochemical
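AlphaScreen proximity signal reports loss of binding between His-tagged CBF-beta and biotin-labelled RUNX1, each at 30 nM. Proteins are pre-associated for 20 minutes, compounds added for 15 minutes, then beads for 90 minutes, all at ambient temperature.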
Hits are given with their value. Unless noted, calls follow the shape of the dose curve; as a rule, active = well fitted curve in the direction sought with a large enough effect; inconclusive = small, poorly fitted or top-dose-only effect, or another doubt; inactive = no such curve, though single readings can be large; an effect the other way counts as inactive or inconclusive.

How did Cc1onc(-c2c(Cl)cccc2Cl)c1C(=O)Nc1ccc(N2CCOCC2)cc1 do in these assays?
a7 integrin act: inactive; PTHR1 agonist: inactive; MBNL1-CUG inh: inactive; D3 ag: inactive; DRD3 antagonist: inactive; CBFb RUNX1 block: inactive

What do the screens show for `O=C(NC1CCCCC1)N1CCCC(c2nc3ccccc3[nH]2)C1` (stereo not drawn)?
a7 integrin act: inactive; PTHR1 agonist: inactive; MBNL1-CUG inh: inactive; D3 ag: inactive; DRD3 antagonist: -125.7; CBFb RUNX1 block: inactive

How did O=C(Nc1cccc(F)c1)c1ccc(-c2ccccc2)s1 do in these assays?
PTHR1 agonist: inactive; D3 ag: inactive

Results for CCc1ccc2c(CN3CCC(C(=O)OC)CC3)cc(=O)oc2c1 ?
a7 integrin act: inactive; PTHR1 agonist: inactive; MBNL1-CUG inh: inactive; D3 ag: 100; DRD3 antagonist: inactive

Results for CCCN1CCC(NC(=O)CCc2nnc(-c3ccccc3)o2)CC1 ?
a7 integrin act: inconclusive; PTHR1 agonist: inactive; MBNL1-CUG inh: inactive; D3 ag: inactive; DRD3 antagonist: -53; CBFb RUNX1 block: inactive

Results for Cc1ccc(S(=O)(=O)/C=C/C#N)cc1 ?
CBFb RUNX1 block: inactive

Results for O=C(Nc1ccccc1F)c1ccc(C(=O)c2ccccc2)cc1 ?
a7 integrin act: inactive; PTHR1 agonist: inactive; MBNL1-CUG inh: inactive; D3 ag: inactive; DRD3 antagonist: -73

How did Brc1ccc(CN2CCN(c3ccccn3)CC2)s1 do in these assays?
a7 integrin act: inactive; PTHR1 agonist: inactive; MBNL1-CUG inh: inactive; D3 ag: 67.6; DRD3 antagonist: inactive; CBFb RUNX1 block: inactive

Results for Cc1nc2ccccc2n1Cc1ccc(Br)cc1 ?
a7 integrin act: inactive; PTHR1 agonist: inactive; D3 ag: inactive; DRD3 antagonist: inactive

Results for COc1ccc(OC)c(-c2nnc3n2N=C(c2c(OC)cccc2OC)CS3)c1 ?
CBFb RUNX1 block: inactive

Results for Cc1ccc(NC(=S)NCc2cccn2C)cc1 ?
a7 integrin act: inactive; PTHR1 agonist: 3.5µM; MBNL1-CUG inh: inactive; D3 ag: 32; DRD3 antagonist: inactive; CBFb RUNX1 block: inactive

How did CC(C)c1nn2c(=O)cc(COC(=O)c3ccco3)nc2s1 do in these assays?
PTHR1 agonist: inactive; D3 ag: inactive

How did COc1ccccc1/C=N/NC(=O)CC(=O)Nc1ccc(Cl)c(Cl)c1 do in these assays?
a7 integrin act: inactive; PTHR1 agonist: inactive; MBNL1-CUG inh: inactive; D3 ag: inactive; DRD3 antagonist: -65; CBFb RUNX1 block: inactive

Results for CC1(C)C=Cc2c(ccc3c2OC[C@H](c2ccc(O)cc2O)C3)O1 ?
a7 integrin act: inactive; PTHR1 agonist: inactive; D3 ag: inactive; DRD3 antagonist: inactive

Results for O=C(NC(=S)Nc1ccc(-c2ccccc2)cc1)c1ccccc1 ?
a7 integrin act: inactive; PTHR1 agonist: inactive; D3 ag: inactive; DRD3 antagonist: inactive

What do the screens show for `COc1cccc(/C=N/Nc2cc(-n3nc(C)cc3-c3ccccc3)ncn2)c1O`?
a7 integrin act: inactive; PTHR1 agonist: inactive; D3 ag: 38.3; DRD3 antagonist: inactive; CBFb RUNX1 block: inactive

How did O=[N+]([O-])c1ccc(C=NNc2ccccc2)cc1 do in these assays?
a7 integrin act: inactive; PTHR1 agonist: inactive; D3 ag: inactive; DRD3 antagonist: inactive
